# Changes are numbered by the printed parent chain.
# How the values were obtained:
# Assay in all cases: PBM; 200 nM protein, PBS
# Conditions in all cases: dsDNA, one strand shown
# HOXC9 [1] = molecular target: HOXC9 (Homo sapiens, UniProt P31274 178-260)
# PROP1 [2] = molecular target: PROP1 (Homo sapiens, UniProt O75360 56-141)
# HOXC9 [3] = molecular target: HOXC9 (Homo sapiens, UniProt P31274 178-260, R222W)
# NKX2-6 [4] = molecular target: T1, NKX2-6 (Homo sapiens, UniProt A6NCS4 118-204, R150C)
# T1 sequence: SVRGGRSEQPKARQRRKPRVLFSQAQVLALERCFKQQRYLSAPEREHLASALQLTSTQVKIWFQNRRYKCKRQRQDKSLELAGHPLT
# NKX3-2 [5] = molecular target: NKX3-2 (Homo sapiens, UniProt P78367 192-278, P234S)
# NKX3-2 [6] = molecular target: NKX3-2 (Homo sapiens, UniProt P78367 192-278)
# ALX3 [7] = molecular target: ALX3 (Homo sapiens, UniProt O95076 139-225, N203Q)
# ALX3 [8] = molecular target: ALX3 (Homo sapiens, UniProt O95076 139-225)
# ALX3 [9] = molecular target: ALX3 (Homo sapiens, UniProt O95076 139-225, L168Q)
# ALX3 [10] = molecular target: ALX3 (Homo sapiens, UniProt O95076 139-225, L168V)
# ALX3 [11] = molecular target: ALX3 (Homo sapiens, UniProt O95076 139-225, N203S)
# NKX2-6 [12] = molecular target: T2, NKX2-6 (Homo sapiens, UniProt A6NCS4 118-204)
# T2 sequence: T1 sequence with C33R
# NKX2-6 [13] = molecular target: T3, NKX2-6 (Homo sapiens, UniProt A6NCS4 118-204, F151L)
# T3 sequence: T1 sequence with C33R, F34L
# ALX1 [14] = molecular target: ALX1 (Homo sapiens, UniProt Q15699 118-204, L144V)
# ALX1 [15] = molecular target: ALX1 (Homo sapiens, UniProt Q15699 118-204, L144R)
# ALX1 [16] = molecular target: ALX1 (Homo sapiens, UniProt Q15699 118-204)
# HOXD13 [17] = molecular target: HOXD13 (Homo sapiens, UniProt P35453 263-343, T313R)
# HOXD13 [18] = molecular target: HOXD13 (Homo sapiens, UniProt P35453 263-343)
# HOXD13 [19] = molecular target: HOXD13 (Homo sapiens, UniProt P35453 263-343, T313A)
# CRX = CRX (Homo sapiens, UniProt O43186 26-111, E42D)
# PROP1 [20] = molecular target: PROP1 (Homo sapiens, UniProt O75360 56-141, R99H)
# PROP1 [21] = molecular target: PROP1 (Homo sapiens, UniProt O75360 56-141, F88S)
# HOXA4 = HOXA4 (Homo sapiens, UniProt Q00056 201-287)
# Sequence of HOXA4 (Q00056 201-287): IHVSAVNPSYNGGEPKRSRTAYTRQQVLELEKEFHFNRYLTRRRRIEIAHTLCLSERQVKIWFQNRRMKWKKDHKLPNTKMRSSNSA
# Sequence of PROP1 (Homo sapiens, UniProt O75360 56-141) (O75360 56-141): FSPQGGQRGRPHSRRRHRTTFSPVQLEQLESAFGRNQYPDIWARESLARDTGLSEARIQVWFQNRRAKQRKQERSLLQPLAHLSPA
# Sequence of NKX3-2 (Homo sapiens, UniProt P78367 192-278) (P78367 192-278): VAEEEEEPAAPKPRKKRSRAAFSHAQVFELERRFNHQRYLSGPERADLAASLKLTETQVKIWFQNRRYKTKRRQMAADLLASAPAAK
# Sequence of NKX3-2 (Homo sapiens, UniProt P78367 192-278, P234S) (P78367 192-278 P234S): as the sequence (P78367 192-278) above, with P43S counted along it
# Sequence of HOXC9 (Homo sapiens, UniProt P31274 178-260) (P31274 178-260): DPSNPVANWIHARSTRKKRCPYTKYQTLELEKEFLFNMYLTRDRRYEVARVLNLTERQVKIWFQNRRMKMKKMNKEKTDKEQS
# Sequence of ALX1 (Homo sapiens, UniProt Q15699 118-204) (Q15699 118-204): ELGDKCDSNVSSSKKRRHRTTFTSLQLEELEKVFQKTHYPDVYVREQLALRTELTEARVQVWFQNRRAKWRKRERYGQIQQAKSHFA
# Sequence of PROP1 (Homo sapiens, UniProt O75360 56-141, R99H) (O75360 56-141 R99H): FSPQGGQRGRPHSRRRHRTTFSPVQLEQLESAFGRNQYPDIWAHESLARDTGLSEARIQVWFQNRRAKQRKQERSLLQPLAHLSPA
# Sequence of ALX1 (Homo sapiens, UniProt Q15699 118-204, L144V) (Q15699 118-204 L144V): as the sequence (Q15699 118-204) above, with L27V counted along it
# Sequence of PROP1 (Homo sapiens, UniProt O75360 56-141, F88S) (O75360 56-141 F88S): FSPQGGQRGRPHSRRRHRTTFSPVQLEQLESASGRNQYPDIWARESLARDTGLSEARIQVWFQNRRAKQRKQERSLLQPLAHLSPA
# Sequence of ALX1 (Homo sapiens, UniProt Q15699 118-204, L144R) (Q15699 118-204 L144R): as the sequence (Q15699 118-204) above, with L27R counted along it
# Sequence of HOXC9 (Homo sapiens, UniProt P31274 178-260, R222W) (P31274 178-260 R222W): as the sequence (P31274 178-260) above, with R45W counted along it
# Sequence of ALX3 (Homo sapiens, UniProt O95076 139-225, N203S) (O95076 139-225 N203S): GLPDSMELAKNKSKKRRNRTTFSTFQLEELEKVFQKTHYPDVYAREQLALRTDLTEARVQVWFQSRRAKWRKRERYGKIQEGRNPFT
# Sequence of ALX3 (Homo sapiens, UniProt O95076 139-225, L168V) (O95076 139-225 L168V): as the sequence (O95076 139-225 N203S) above, with L30V, S65N counted along it
# Sequence of ALX3 (Homo sapiens, UniProt O95076 139-225, N203Q) (O95076 139-225 N203Q): as the sequence (O95076 139-225 N203S) above, with S65Q counted along it
# Sequence of ALX3 (Homo sapiens, UniProt O95076 139-225) (O95076 139-225): as the sequence (O95076 139-225 N203S) above, with S65N counted along it
# Sequence of CRX (O43186 26-111 E42D): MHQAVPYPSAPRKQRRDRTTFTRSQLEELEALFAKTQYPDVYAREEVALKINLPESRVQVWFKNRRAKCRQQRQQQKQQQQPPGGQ
# Sequence of ALX3 (Homo sapiens, UniProt O95076 139-225, L168Q) (O95076 139-225 L168Q): as the sequence (O95076 139-225 N203S) above, with L30Q, S65N counted along it
# Sequence of HOXD13 (Homo sapiens, UniProt P35453 263-343, T313A) (P35453 263-343 T313A): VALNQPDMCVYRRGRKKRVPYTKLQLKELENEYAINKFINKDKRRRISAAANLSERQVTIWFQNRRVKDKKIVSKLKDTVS
# Sequence of HOXD13 (Homo sapiens, UniProt P35453 263-343) (P35453 263-343): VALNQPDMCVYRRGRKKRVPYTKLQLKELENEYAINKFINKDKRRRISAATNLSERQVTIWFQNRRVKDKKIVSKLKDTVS
# Sequence of HOXD13 (Homo sapiens, UniProt P35453 263-343, T313R) (P35453 263-343 T313R): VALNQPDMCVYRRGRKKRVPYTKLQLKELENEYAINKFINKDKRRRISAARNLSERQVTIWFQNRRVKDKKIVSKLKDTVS
sequence,measurement,setting,value
GTCGATAA,binding signal,HOXC9 [1],"10.9 upbm affinity estimate (log intensity, higher = more binding, comparable within an allelic series)"
same,binding signal,PROP1 [2],"8.04 upbm affinity estimate (log intensity, higher = more binding, comparable within an allelic series)"
same,binding signal,HOXC9 [3],"10.3 upbm affinity estimate (log intensity, higher = more binding, comparable within an allelic series)"
AAGTGCTC,binding signal,NKX2-6 [4],"11.6 upbm affinity estimate (log intensity, higher = more binding, comparable within an allelic series)"
same,binding signal,NKX3-2 [5],"12.5 upbm affinity estimate (log intensity, higher = more binding, comparable within an allelic series)"
same,binding signal,NKX3-2 [6],"12.7 upbm affinity estimate (log intensity, higher = more binding, comparable within an allelic series)"
GGGGGCGA,binding signal,NKX2-6 [4],"9.39 upbm affinity estimate (log intensity, higher = more binding, comparable within an allelic series)"
same,binding signal,ALX3 [7],"7.73 upbm affinity estimate (log intensity, higher = more binding, comparable within an allelic series)"
same,binding signal,ALX3 [8],"7.8 upbm affinity estimate (log intensity, higher = more binding, comparable within an allelic series)"
same,binding signal,ALX3 [9],"7.65 upbm affinity estimate (log intensity, higher = more binding, comparable within an allelic series)"
same,binding signal,ALX3 [10],"7.66 upbm affinity estimate (log intensity, higher = more binding, comparable within an allelic series)"
same,binding signal,ALX3 [11],"7.72 upbm affinity estimate (log intensity, higher = more binding, comparable within an allelic series)"
GATAAGTA,binding signal,NKX2-6 [4],"11.6 upbm affinity estimate (log intensity, higher = more binding, comparable within an allelic series)"
same,binding signal,NKX2-6 [12],"13.3 upbm affinity estimate (log intensity, higher = more binding, comparable within an allelic series)"
same,binding signal,NKX2-6 [13],"10.6 upbm affinity estimate (log intensity, higher = more binding, comparable within an allelic series)"
AAGGCCCA,binding signal,NKX2-6 [4],"9.71 upbm affinity estimate (log intensity, higher = more binding, comparable within an allelic series)"
same,binding signal,NKX3-2 [5],"10.7 upbm affinity estimate (log intensity, higher = more binding, comparable within an allelic series)"
same,binding signal,NKX3-2 [6],"10.7 upbm affinity estimate (log intensity, higher = more binding, comparable within an allelic series)"
AAAGTGCA,binding signal,NKX2-6 [4],"11.2 upbm affinity estimate (log intensity, higher = more binding, comparable within an allelic series)"
same,binding signal,NKX2-6 [12],"12.2 upbm affinity estimate (log intensity, higher = more binding, comparable within an allelic series)"
same,binding signal,NKX2-6 [13],"10.1 upbm affinity estimate (log intensity, higher = more binding, comparable within an allelic series)"
CCGTGGGA,binding signal,NKX2-6 [4],"9.37 upbm affinity estimate (log intensity, higher = more binding, comparable within an allelic series)"
same,binding signal,ALX1 [14],"6.49 upbm affinity estimate (log intensity, higher = more binding, comparable within an allelic series)"
same,binding signal,ALX1 [15],"6.42 upbm affinity estimate (log intensity, higher = more binding, comparable within an allelic series)"
same,binding signal,ALX1 [16],"6.53 upbm affinity estimate (log intensity, higher = more binding, comparable within an allelic series)"
ACCCTGCC,binding signal,NKX2-6 [4],"9.52 upbm affinity estimate (log intensity, higher = more binding, comparable within an allelic series)"
same,binding signal,HOXD13 [17],"9.6 upbm affinity estimate (log intensity, higher = more binding, comparable within an allelic series)"
same,binding signal,HOXD13 [18],"9.65 upbm affinity estimate (log intensity, higher = more binding, comparable within an allelic series)"
same,binding signal,HOXD13 [19],"9.68 upbm affinity estimate (log intensity, higher = more binding, comparable within an allelic series)"
CACTTACA,binding signal,NKX2-6 [4],"11.6 upbm affinity estimate (log intensity, higher = more binding, comparable within an allelic series)"
same,binding signal,NKX2-6 [13],"10.6 upbm affinity estimate (log intensity, higher = more binding, comparable within an allelic series)"
same,binding signal,NKX3-2 [5],"12.6 upbm affinity estimate (log intensity, higher = more binding, comparable within an allelic series)"
same,binding signal,NKX3-2 [6],"12.6 upbm affinity estimate (log intensity, higher = more binding, comparable within an allelic series)"
GCCCACGA,binding signal,NKX2-6 [4],"9.49 upbm affinity estimate (log intensity, higher = more binding, comparable within an allelic series)"
same,binding signal,ALX1 [14],"6.38 upbm affinity estimate (log intensity, higher = more binding, comparable within an allelic series)"
same,binding signal,ALX1 [15],"6.28 upbm affinity estimate (log intensity, higher = more binding, comparable within an allelic series)"
same,binding signal,ALX1 [16],"6.37 upbm affinity estimate (log intensity, higher = more binding, comparable within an allelic series)"
ATTGCGCA,binding signal,HOXC9 [1],"10.8 upbm affinity estimate (log intensity, higher = more binding, comparable within an allelic series)"
same,binding signal,HOXC9 [3],"10.1 upbm affinity estimate (log intensity, higher = more binding, comparable within an allelic series)"
AACTAATC,binding signal,CRX,"12.7 upbm affinity estimate (log intensity, higher = more binding, comparable within an allelic series)"
AGCCCCCG,binding signal,NKX2-6 [4],"9.1 upbm affinity estimate (log intensity, higher = more binding, comparable within an allelic series)"
same,binding signal,PROP1 [2],"6.76 upbm affinity estimate (log intensity, higher = more binding, comparable within an allelic series)"
same,binding signal,PROP1 [20],"6.62 upbm affinity estimate (log intensity, higher = more binding, comparable within an allelic series)"
same,binding signal,PROP1 [21],"6.15 upbm affinity estimate (log intensity, higher = more binding, comparable within an allelic series)"
CACAGGCC,binding signal,NKX2-6 [4],"9.58 upbm affinity estimate (log intensity, higher = more binding, comparable within an allelic series)"
same,binding signal,PROP1 [2],"6.73 upbm affinity estimate (log intensity, higher = more binding, comparable within an allelic series)"
same,binding signal,PROP1 [20],"6.9 upbm affinity estimate (log intensity, higher = more binding, comparable within an allelic series)"
same,binding signal,PROP1 [21],"6.72 upbm affinity estimate (log intensity, higher = more binding, comparable within an allelic series)"
ATGAGAAT,binding signal,HOXC9 [1],"10.8 upbm affinity estimate (log intensity, higher = more binding, comparable within an allelic series)"
same,binding signal,HOXA4,"11.2 upbm affinity estimate (log intensity, higher = more binding, comparable within an allelic series)"
